Source: the supplement of paper PMC11219838

The compounds below were run on Caenorhabditis elegans dauer (daf-2(e1370)) (assay: proportion of mobile C. elegans dauer larvae relative to DMSO control (fraction of DMSO control); higher = more viable, less nematicidal, active = 0.63 or less; extreme values may be limits of the assay). Settings: 60 µM; 5 days; temperature: 20 °C.
Protocol: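 DODA library (846 commercial 1,3,4- and 1,2,4-oxadiazole compounds plus commercial nematicide controls) screened at a single dose of 60 µM (0.6% DMSO) in 96-well plates, two biological replicates. Read-outs: C. elegans N2 L1 survival/reproduction score at day 6, 20 °C (0: 0-10 worms, 1: 11-20, 2: 21-50, 3: >50, 4: overgrown/starved). C. elegans daf-2 dauer, D. dipsaci and M. hapla J2 mobility at day 5, 20 °C, and P. penetrans mobility at day 5, 20 °C, each relative to DMSO controls. M. hapla egg hatching at day 12, 25 °C, relative to the mean of 8 DMSO wells on the same plate.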
For `COc1ccccc1-c1nnc(SCC(=O)OCc2ccccc2)o1`, the “proportion of mobile C. elegans dauer larvae” value (shortened to “proportion”) was 1 (inactive). In the case of `Cc1ccc(-c2noc(COc3ccc(C)cc3C)n2)cc1`, the “proportion” value is reported as 1 (inactive). In the case of `c1ccc(COc2cccc(-c3nc(-c4ccncc4)no3)c2)cc1`, the “proportion” value is reported as 1 (inactive). `COc1ccccc1-c1nnc(SCC(=O)Nc2ccccc2Cl)o1` was tested, and the “proportion” value was 1 (inactive). In the case of `Cn1c(SCc2nnc(-c3ccccc3)o2)nnc1-c1ccco1`, the “proportion” value is reported as 1 (inactive). For `CCCOc1ccc(-c2ccc(-c3nc(-c4ccccn4)no3)cc2)cc1`, the “proportion” value was 1 (inactive). `Fc1cccc(-c2nc(-c3cccnc3)no2)c1` was tested, and the “proportion” value was 1 (inactive). For `CCOC(=O)c1c(NC(=O)CSc2nnc(-c3ccccc3OCC)o2)sc(C(C)=O)c1C`, the “proportion” value was 1 (inactive). In the case of `O=C(CSc1nnc(-c2ccccc2)o1)Nc1ccccc1F`, the “proportion” value is reported as 1 (inactive). With `CCN(Cc1ccccc1)C(=O)c1ccccc1-c1nc(-c2cccc(C)c2)no1` the “proportion” value was 1 (inactive). `COc1ccccc1-c1nc(-c2ccccc2Cl)no1` was tested, and the “proportion” value was 1 (inactive). `Clc1ccc(-c2nc(-c3ccc4c(c3)OCO4)no2)cc1` was tested, and the “proportion” value was 1 (inactive). `COc1ccc(-c2nnc(SCC(=O)Nc3ccc(Cl)cc3C)o2)cc1` was tested, and the “proportion” value was 1 (inactive). For `COc1ccc(-c2noc(CSc3ccc(C)cc3)n2)cc1`, the “proportion” value was 1 (inactive). `CSc1ccccc1-c1nc(-c2cccnc2)no1` was tested, and the “proportion” value was 0.684 (inactive). `Cc1ccc(C(=O)Nc2ccccc2-c2nc(-c3cccnc3)no2)cc1C` was tested, and the “proportion” value was 1 (inactive). With `CC(C)Oc1ccc(-c2nc(-c3ccccc3)no2)cc1` the “proportion” value was 1 (inactive). For `Cc1cccc(OC(C)c2nc(-c3cccnc3)no2)c1` (stereo not given), the “proportion” value was 1 (inactive). With `Cc1cccc(-c2noc(-c3cccc(Cl)c3)n2)c1` the “proportion” value was 1 (inactive). For `Cc1ccc(NC(=O)CSc2nnc(-c3ccncc3)o2)cc1Cl`, the “proportion” value was 1 (inactive). In the case of `Cc1ccc(-c2nc(-c3ccccn3)no2)cc1C`, the “proportion” value is reported as 1 (inactive). For `COc1ccc(CC(=O)Nc2ccc(-c3noc(-c4ccccc4Br)n3)cc2)cc1`, the “proportion” value was 1 (inactive). `CC(=O)Nc1ccc(NC(=O)c2ccccc2-c2nc(-c3cccc(C)c3)no2)cc1` was tested, and the “proportion” value was 1 (inactive). With `CCc1nnc(NC(=O)CSc2nnc(-c3ccc(Cl)cc3Cl)o2)s1` the “proportion” value was 1 (inactive). `COc1ccc(-c2noc(C34CC5CC(CC(C5)C3)C4)n2)cc1` was tested, and the “proportion” value was 1 (inactive). With `Clc1ccc(SCc2nc(-c3cccnc3)no2)cc1` the “proportion” value was 0.156 (active). With `COc1nc(C)ccc1-c1noc(-c2ccccc2Cl)n1` the “proportion” value was 1 (inactive). For `Cc1ccc(-c2nc(-c3cccc(C)c3)no2)cc1`, the “proportion” value was 1 (inactive). `O=C(CSc1nnc(-c2cccc(Br)c2)o1)Nc1ccccn1` was tested, and the “proportion” value was 1 (inactive). `Cc1ccc(-c2noc(COc3ccc(Cl)cc3C)n2)cc1` was tested, and the “proportion” value was 1 (inactive). For `Cc1ccoc1-c1nnc(-c2ccco2)o1`, the “proportion” value was 1 (inactive). For `O=C(CSc1nnc(-c2ccc(Cl)cc2Cl)o1)c1ccc2c(c1)OCCO2`, the “proportion” value was 1 (inactive). In the case of `COc1ccccc1-c1noc(-c2ccc(C(C)(C)C)cc2)n1`, the “proportion” value is reported as 1 (inactive). For `CCOc1ccccc1-c1nnc(SCC(=O)c2ccccc2)o1`, the “proportion” value was 1 (inactive). In the case of `Clc1cc(Br)ccc1OCc1nc(-c2ccccc2)no1`, the “proportion” value is reported as 1 (inactive). For `Cc1nc(CSc2nnc(-c3ccccc3)o2)cs1`, the “proportion” value was 1 (inactive). With `CCOc1cc(-c2nc(-c3ccc(OC)cc3)no2)cc(OCC)c1OCC` the “proportion” value was 1 (inactive). With `Cc1cc(OCc2nc(-c3cccnc3)no2)c(C)c(C)c1Br` the “proportion” value was 1 (inactive). With `COc1ccc(-c2noc(CSc3nc4cc(C)ccc4[nH]3)n2)cc1` the “proportion” value was 1 (inactive). For `CC(=O)Nc1ccc(-c2nc(-c3ccccc3)no2)cc1`, the “proportion” value was 1 (inactive).
